# Screens deposited in PubChem BioAssay by several laboratories.
# Sampled rows, rich in hits. Any-hit rate of the full collection: about 0.92%.
# UGM FP inh – inhibitors of M. tuberculosis UDP-galactopyranose mutase; P9WIQ1; purified UGM, fluorescence polarization probe displacement; inhibition, % at 10 µM; 320,000 compounds, 0.06% hits; in the data active = inhibition above about 10%, passing the limit was not always enough; inconclusive = no clear call, values can overlap the other calls
# Rv3671c protease – inhibits the M. tuberculosis serine protease Rv3671c | 320,000 compounds, 0.048% hits | AID 2606 | inhibition, % at 5.96 µM; in the data active = inhibition above about 38%;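 note: extracellular domain of Rv3671c used as enzyme; 0% = enzyme with DMSO and 100% = no enzyme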
# Target sequence (P9WHR9 whole entry, looked up, the tested form may be a part): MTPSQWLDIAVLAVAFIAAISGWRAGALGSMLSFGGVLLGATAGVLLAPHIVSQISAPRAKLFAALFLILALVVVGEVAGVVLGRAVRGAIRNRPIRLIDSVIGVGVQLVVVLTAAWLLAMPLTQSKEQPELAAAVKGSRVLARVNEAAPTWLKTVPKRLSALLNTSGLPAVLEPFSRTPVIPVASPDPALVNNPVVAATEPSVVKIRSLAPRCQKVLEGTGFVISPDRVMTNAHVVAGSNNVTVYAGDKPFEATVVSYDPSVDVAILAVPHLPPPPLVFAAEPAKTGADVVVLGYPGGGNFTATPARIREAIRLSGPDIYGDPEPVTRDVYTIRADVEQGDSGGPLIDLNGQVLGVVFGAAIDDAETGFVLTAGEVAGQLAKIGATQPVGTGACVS
# RecA intein inh – Mtb RecA intein splicing inhibition; cell-free RecA intein splicing, fluorescence; inhibition, % (concentration not given with the values); 290,000 compounds, 0.75% hits; P9WHJ3; in the data active = inhibition above about 30%; inconclusive = no clear call, values can overlap the other calls;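 note: 0% = vehicle wells and 100% = reference inhibitor control wells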
# Mtb hypoxia rep – Mtb hypoxia fluorescent reporter inhibition; M. tuberculosis hypoxia-regulated fluorescent reporter, fluorescence; fluorescence inhibition, % (no concentration beside the values); 300,000 compounds, 0.1% hits; in the data active = fluorescence inhibition mostly above about 23%, no sharp cut-off; inactive = mostly below about 17%
# FadD28 FP inh – inhibitors of Mycobacterium tuberculosis FadD28 bisubstrate binding; AID 588549; FadD28 bisubstrate probe binding, fluorescence polarization; 360,000 compounds, 0.22% hits; inhibition, % at 12.5 µM; in the data active = inhibition above about 8.5%, passing the limit was not always enough; inconclusive = no clear call, values can overlap the other calls
# * hit, by the source's call; ? = inconclusive; / = no result given; ! = a repeat was not active.
SMILES,UGM FP inh,Rv3671c protease,RecA intein inh,Mtb hypoxia rep,FadD28 FP inh
COc1ccc(C2=CC3=C(Br)C(=O)C(C)(OC(=O)c4cccs4)C(=O)C3=CO2)cc1 (stereo not given),-0.3,0.2,-2.0,17.8,16.0*
COc1ccc(CCNC(=O)c2ccc(Cl)cc2)cc1,0.5,-0.7,-0.8,36.7*,-0.4
CN(CC(=O)Nc1ccc(OC(F)(F)F)cc1)C(=O)/C=C/c1cc2c(cc1[N+](=O)[O-])OCO2,0.5,-1.3,/,29.6*,-2.6
NC(=O)c1c(NC(=O)C2COc3ccccc3O2)sc2c1CCN(Cc1ccccc1)C2 (stereo not given),19.3*,-3.4,-25.6,-5.7,-2.1
Cc1ccc(C(=O)ON=Cc2ccc(N3CCCCC3)c([N+](=O)[O-])c2)cc1,/,/,/,3.1,/
COCCNS(=O)(=O)c1ccc(-c2ccc(C)cc2)cc1,-1.5,-5.2,-0.1,77.5*,0.0
NS(=O)(=O)c1ccc(Nc2nc(-c3ccc(F)cc3)cs2)cc1,-0.1,7.9,2.8,8.0,-3.3
COc1ccccc1NC(=O)Cn1cnc2c(oc3nc4c(cc32)CCCC4)c1=O,-1.0,-1.8,-16.1,-9.5,25.1*
O=C(O)c1cc(-c2ccc(/C=N/Nc3ccc(Cl)cc3)o2)ccc1Cl,0.8,8.4,-39.4,/,14.7*
CC(C)n1cc(C=C2NC(=O)NC2=O)c2ccccc21,/,/,/,8.4,/
COCCn1c(=S)[nH]c2sc3c(c2c1=O)CCC(C)C3 (stereo not given),4.1,8.7,-0.8,1.7,11.5*
Cc1cc(/C=C2\SC(=S)NC2=O)c(C)[nH]1,0.1,-1.0,/,/,32.7*
COc1ccc(OC)c(C=NN(CCC#N)C2=NS(=O)(=O)c3ccccc32)c1,/,/,/,-8.5,/
O=C1C(=Cc2ccco2)CCC1=Cc1ccco1,/,/,/,17.3,12.7*
COc1cc2c(cc1O)CC1c3c(cc(O)c(OC)c3-2)CCN1C (stereo not given),-0.1,0.4,-5.3,3.7,0.3
Nc1ccc(C(=O)Nc2ccc3c(O)cc(S(=O)(=O)O)cc3c2)cc1,/,/,/,5.4,15.2*
CC(CC(=O)Nc1cc(C)ccn1)=NNC(=O)C(=O)NC(C)C,/,/,/,-7.2,/
O=C(CN1C(=O)S/C(=C\c2ccccn2)C1=O)Nc1ccccc1,-1.5,/,-0.8,-1.3,-5.5
O=C(Nc1cccc(NC(=O)c2cccs2)c1)c1ccc(Br)cc1,-0.1,-20.7,-0.2,/,0.4
O=C(O)c1ccccc1N/N=C\c1ccnc2ccccc12,-3.0,-9.9,-1.6,/,11.4*
COc1ccc2c(/C=N/Nc3ccc(C(=O)O)cc3)c[nH]c2c1,1.5,2.8,-8.8,/,13.8*
Cc1ccc(-c2cc(C(=O)Nc3ccc(S(=O)(=O)Nc4onc(C)c4C)cc3)[nH]n2)c(O)c1,0.8,-2.0,-1.0,14.7,13.8*
CSc1ncccc1C(=O)OCC(=O)c1ccc[nH]1,-0.4,-3.0,/,22.3*,-2.1
CN(C)S(=O)(=O)c1ccc(C(=O)OCC(=O)NC(=O)NC2CCCC2)cc1,-1.4,-5.2,/,30.7*,-2.6
O=C(O)C1=CC(C2CC2)CC(OCCCCO)O1 (stereo not given),/,/,/,19.3,/
SMILES,UGM FP inh,Rv3671c protease,RecA intein inh,Mtb hypoxia rep,FadD28 FP inh
CN1C(=CC=NNC(=O)c2ccccc2Br)C(C)(C)c2ccccc21,/,/,/,-3.7,/
CC1Nc2ncnc(N3CCc4ccccc4C3)c2N(Cc2ccc(Br)cc2)C1=O (stereo not given),-3.9,-18.2,35.0*,/,-3.4
COC(=O)[C@@]12CCCCN1C(c1ccc(SC3CCCCC3)c(OC)c1)C1C(=O)N(C)C(=O)C12 (stereo not given in full),/,/,/,3.8,/
COc1ccc(C2C(C#N)=C(N)Oc3c2c(C)nn3-c2ccccc2)cc1Cn1nc(C)c([N+](=O)[O-])c1C (stereo not given),2.0,10.5,53.6*,/,2.1
Cc1noc(C)c1CSCC(=O)Oc1ccc(N(C)S(=O)(=O)c2ccc(Cl)cc2)cc1,-1.2,-4.4,40.1*,6.5,-2.4
O=C(CSc1ncnc2c1nnn2Cc1ccccc1F)NCC1CCCO1 (stereo not given),2.0,-5.2,50.3*,15.9,-3.9
CC(=O)O[C@@H]1C[C@H]2C(C)(C)C(=O)C=C[C@]2(C)[C@H]2CC[C@@]3(C)[C@H](c4ccoc4)OC(=O)[C@H]4O[C@]43[C@@]21C,-2.4,-9.7,42.3*,/,-1.4
CC(/C=C1\SC(=S)N(NS(=O)(=O)c2ccc(C)cc2)C1=O)=C\c1ccccc1,-2.1,-0.9,27.6,11.5,11.2*
O=C(COC(=O)c1cccc(Cl)c1)Nc1cc(S(=O)(=O)N2CCOCC2)ccc1N1CCOCC1,/,/,/,-7.6,-0.8
Cc1cccc(NC(=O)CN2C(=O)S/C(=C\c3ccc(O)c([N+](=O)[O-])c3)C2=O)c1,1.2,-9.3,0.3,13.5,85.4*
Nc1nn2c(-c3ccccc3)cc(=O)[nH]c2c1N=Nc1ccc(Br)cc1,/,/,/,12.3,0.3
CCN1CCN(Cc2ccc(NC(=O)c3cc(NC(=O)C(=O)c4c[nH]c5ccccc45)cc(OC)c3)cc2C(F)(F)F)CC1,1.0,-155.3,29.5,-1.7,65.9*!
COc1ccc(C2CC=C(C(=O)O)C(c3ccccc3F)N2S(=O)(=O)c2ccccc2C)cc1 (stereo not given),/,/,/,9.2,/
Cc1ccc(-c2cn(CC3CCC(C4CCC(Cn5cc(-c6ccc(C)cc6)nn5)O4)O3)nn2)cc1 (stereo not given),/,/,/,-4.7,/
CC(=NN1CCN(c2ccccn2)CC1)c1cccc([N+](=O)[O-])c1,/,/,/,12.0,/
CC=C(C)C(=O)Nc1cccc(C2=NOC3(C2)CC(C(N)=O)N(C(=O)c2cc([N+](=O)[O-])cc([N+](=O)[O-])c2C)C3)c1 (stereo not given),/,/,/,-3.1,/
Cc1cc(NS(=O)(=O)c2ccc(Nc3nc(-c4sc(N)nc4C)cs3)cc2)no1,-0.6,-12.7,-2.0,/,55.1*
COc1ccc(CNC(=O)COc2ccc(OC)cc2)cc1,2.8,3.7,2.4,-3.4,21.9*
COC(=O)C1NC(C(NC(=O)COc2ccccc2)C(=O)NCc2ccccc2)SC1(C)C (stereo not given),/,/,/,12.1,/
CN1/C(=C\C=C\C2=[N+](C)c3ccc4ccccc4c3C2(C)C)C(C)(C)c2ccccc21,1.2,186.6*,/,/,/
O=c1nc2s/c(=C\c3ccc(-c4ccccc4[N+](=O)[O-])o3)c(=O)n2nc1-c1ccccc1,/,/,64.5*,/,1.2
CCc1ccc(C(=O)NN=Cc2ccncc2)s1,/,/,/,5.4,/
Cc1sc2ncnc(NC(Cc3c[nH]c4ccccc34)C(=O)O)c2c1C (stereo not given),/,/,/,4.0,/
COc1ccc(C2=CC3=C(Br)C(=O)C(C)(OC(=O)c4ccco4)C(=O)C3=CO2)cc1 (stereo not given),2.9,-0.2,-8.8,/,10.2*
COc1ccc(C2CC(=O)Oc3cc(C)cc(C)c32)cc1 (stereo not given),/,/,/,/,-2.3
Cc1cc2c(cc1C)N(C(=O)CSc1nncn1C)C(C)(C)c1ssc(=S)c1-2,0.2,-3.3,21.5,4.2,-1.9
COc1ccc(N/N=C(\C#N)C(=N)N2CCCCC2)cc1,-1.9,12.6,2.2,/,-4.3
Cn1c2ccccc2c(=O)c2ccc(NCCc3cccs3)cc21,-3.1,-13.2,/,38.1*,-2.5
COc1cccc(NC(=O)Cn2cnc3c(oc4nc5c(cc43)CCCC5)c2=O)c1,1.9,-17.4,1.6,5.7,-1.7
